Measurements as given in PubChem BioAssay (NCI).
The panel holds about 79,000 compounds, 15% with a hit somewhere; the sample as a whole holds those more often. Activity calls are given as the source filed them. No stated cut-off is given here; in the data, active means growth inhibition above about 70%; inactive means the rest.

Columns and labels:
[1] = NCI Yeast Anticancer Drug Screen. Data for the rad50 strain (AID 155);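 further: 0% = growth of vehicle-only cultures of the same strain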; details: S. cerevisiae rad50 strain growth inhibition; at 50.0 µM; hits give high values
Procedure, shortened: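 A DNA repair-deficient yeast mutant serves as the test organism; compound-induced growth inhibition is calculated against vehicle-treated cells.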

[2] = NCI Yeast Anticancer Drug Screen. Data for the mec2-1 strain (AID 157); details: S. cerevisiae mec2-1 strain, at 50.0 µM, hits give high values
Procedure, shortened: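 Compounds were applied to mec2-1 yeast cells. Their growth was then compared with that of vehicle-treated cultures to give growth inhibition.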

[3] = NCI Yeast Anticancer Drug Screen. Data for the sgs1 mgt1 strain (AID 161);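 further: 0% = growth of cultures given vehicle only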; details: S. cerevisiae sgs1 mgt1 strain, at 50.0 µM, hits give high values
Procedure, shortened: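 Percent growth inhibition was derived by comparing compound-exposed mutant yeast with vehicle-exposed cultures. The strain carries alterations in DNA damage repair.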

[4] = NCI Yeast Anticancer Drug Screen. Data for the cln2 rad14 strain (AID 165);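 further: 0% = growth equal to vehicle treated cultures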; details: S. cerevisiae cln2 rad14 strain, at 50.0 µM, hits give high values
Procedure, shortened: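 Strain: cln2 rad14 yeast, altered in cell cycle control and DNA damage repair. Read-out: growth inhibition vs vehicle.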

[5] = NCI Yeast Anticancer Drug Screen. Data for the mlh1 rad18 strain (AID 175); details: S. cerevisiae mlh1 rad18 strain growth inhibition; at 50.0 µM; hits give high values
Procedure, shortened: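 A repair-deficient yeast strain is exposed to test compound, and growth is scored relative to vehicle-treated controls.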

[6] = NCI Yeast Anticancer Drug Screen. Data for the bub3 strain (AID 167); details: S. cerevisiae bub3 mutant strain, at 50.0 µM, hits give high values
Procedure, shortened: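 Inhibition values come from growth of compound-treated mutant yeast normalised to vehicle-treated controls.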

Measured: growth inhibition

O=C(NCCO)c1cc([N+](=O)[O-])cc([N+](=O)[O-])c1
inactive: [1] -37.9% | [2] -4.25% | [3] -1.25% | [4] -25.9% | [5] 3.4%

[CH3][Sb]1([Br])[CH2]CC[CH2]1
inactive: [1] 6.8% | [2] 15.2% | [3] 5.85% | [4] -1.6% | [5] 3.05%

N#CC1(c2ccccc2)CCNCC1
inactive: [1] -2.2% | [2] -33.5% | [3] -3.15% | [4] 1.05% | [6] -0.5% | [5] -17.8%

CNC(=O)Oc1cccc2c(OC3OC(CO)C(O)C(O)C3O)cccc12 (centres undefined)
inactive: [1] -25.5% | [2] 19.4% | [3] -12.8% | [4] -16.7% | [5] -23.9%

O=[N+]([O-])c1cccc(C(Cl)Cl)c1
inactive: [1] 30.5% | [2] -4.7% | [3] 22.4% | [4] 22.1% | [5] -2.25%

N.N.NC(CS)C(=O)[O-].NC(CS)C(=O)[O-].[Pt+4] (centres undefined)
inactive: [1] 15% | [2] -4% | [3] 3.25% | [4] -21.6% | [5] 15.4%

C[Si]1(C)CCCC2(C1)C(=O)NC(=O)NC2=O
inactive: [1] -31.6% | [2] -17.3% | [3] -9% | [4] -1.75% | [6] -4.2% | [5] -41.5%

NC(=O)c1cc([N+](=O)[O-])c(N(CCCl)CCCl)c([N+](=O)[O-])c1
inactive: [1] 13.8% | [2] 17.1% | [3] 5.05% | [4] 17.9% | [5] 17.8%

Cc1cc(-n2c(/C=C/c3ccc(Cl)cc3)nc3cc(Cl)ccc3c2=O)on1
inactive: [1] -27.2% | [2] -34.3% | [3] -12.8% | [4] -0.1% | [6] -9.75% | [5] -10.8%

Nc1ccc2c(c1)[O][Sn]([c]1ccccc1)([c]1ccccc1)[O]C2=O
active: [1] 85.5% | [2] 89.5% | [3] 89.1% | [4] 89.2% | [5] 89.3%

N#CC1OC1c1cccnc1 (centres undefined)
inactive: [1] 3.9% | [2] -1.45% | [3] -4.45% | [4] 20.6% | [5] -16.1%

Oc1cc(N2CC2)c(O)cc1N1CC1
inactive: [1] 12.8% | [2] 13.9% | [3] 11.2% | [4] -42.6% | [5] 11.4%

CCCCC(CC)CC1C(=O)NC(=S)NC1=O (centres undefined)
inactive: [1] -3.7% | [2] 5.55% | [3] -17.8% | [4] -37.1% | [5] 6.35%

CC(=O)OC1CCC2(C)C(CCC3C2CCC2(C)C3CC(CC(=O)O)C2OC(C)=O)C1 (centres undefined)
inactive: [1] 16.5% | [2] 18.8% | [4] -0.5% | [6] 3.3%

CN1C2CCC1CC(OC(=O)/C=C\c1ccccc1)C2 (centres undefined)
inactive: [1] 29% | [2] -7.7% | [4] 1.95% | [6] 8.45% | [5] 9.6%

Nc1nc(=S)nc(N)[nH]1
inactive: [1] 21.6% | [2] 11.2% | [4] -18.5% | [6] 14.6% | [5] -2.5%

C1CN1[PH+](N1CC1)N1CC1.[C-]#[O+].[C-]#[O+].[C-]#[O+].[C-]#[O+].[C-]#[O+].[W]
inactive: [1] -12.8% | [2] -3.85% | [4] -43.9% | [6] 13.1% | [5] 3.1%

c1cc[c]([Hg][S]c2nc3ccccc3s2)cc1
inactive: [1] -22.4% | [2] -7.1% | [4] -37.3% | [6] -5.15% | [5] -5.1%

O=C(O)C(O)(Cl)c1cccs1 (centres undefined)
inactive: [1] -0.5% | [2] -3.35% | [3] -4.8% | [6] -7.15% | [5] 14.8%

C=CCC1(O)CCC2C3CCC4=CC(=O)CCC4=C3C=CC21CC (centres undefined)
inactive: [1] 26.9% | [2] -7.35% | [4] 19.9% | [6] 21.5% | [5] 21.6%

CSc1ccc([As](=O)(O)O)cc1
inactive: [1] 15.2% | [2] 4.45% | [3] 30.9% | [6] -18.1% | [5] 46.5%

Oc1ccccc1C1NCCc2[nH]cnc21 (centres undefined)
inactive: [1] 39% | [2] 11.3% | [4] 30.8% | [6] 4.15% | [5] 7.9%

O=C([CH-]C(=O)c1ccccc1)c1ccccc1.O=C([CH-]C(=O)c1ccccc1)c1ccccc1.[OH-].[OH-].[Ti+4]
inactive: [1] 6.25% | [2] -9.65% | [3] -6.85% | [6] 36.9% | [5] 8.7%

COc1ccc(CCN)c(OC)c1
inactive: [1] -11.2% | [2] 2.8% | [4] -13.1% | [6] -8.25% | [5] -35.1%

CCCCCCCCCCCCCCCC(=O)OCC(C[As](=O)(O)O)OC(=O)CCCCCCCCCCCCCCC (centres undefined)
inactive: [1] 26.1% | [2] 5.9% | [4] 9.5% | [6] -0.15% | [5] 13.5%

CCOP(=O)(O)SP(=O)(O)OCC.[Zn+2]
inactive: [1] -13.9% | [2] -11.8% | [3] -7% | [6] -5.45% | [5] -0.35%

CP(=S)(c1ccccc1)P(C)(=S)c1ccccc1 (centres undefined)
inactive: [1] -15.4% | [2] -19.4% | [4] 5.05% | [6] -21.2% | [5] -31%

CC(Nc1c([N+](=O)[O-])ccc(C(=O)NCCN(C)C)c1[N+](=O)[O-])C(=O)Nc1ccc(N(CCCl)CCCl)cc1 (centres undefined)
inactive: [1] -34.6% | [2] -9.75% | [4] 7.35% | [6] -8.05% | [5] -7.75%

CC(=O)N(N=O)c1cc(Cl)ccc1Cl
inactive: [1] -2.75% | [2] -11.1% | [3] 3.15% | [5] -1.45%

COc1ccc(N2CC=C(c3ccccc3)OP2(=O)N(CCCl)CCCl)cc1 (centres undefined)
inactive: [1] -49.8% | [2] -4.5% | [4] 9.75% | [6] 6.4% | [5] -3.2%

CC(CN1NC12CCCC2)N1NC12CCCC2 (centres undefined)
inactive: [1] 0.95% | [2] -1.85% | [3] 29.2% | [6] 15.6% | [5] -35.5%

Nc1nc(N)c(N=Nc2ccc([As](=O)(O)O)c(O)c2)c(N)n1
inactive: [1] -4% | [2] -6.9% | [4] -18.4% | [6] -43%

O[As](O)O.S=C(S)c1ccccc1S
inactive: [1] 7.55% | [2] -13% | [4] 28% | [6] 1.75% | [5] 24.9%

CNc1ccccc1C(=O)O
inactive: [1] -19.8% | [2] -7.3% | [4] -9.75% | [6] -12.2%

O=NNc1cnc2ccccc2n1
inactive: [1] 48.5% | [2] -0.25% | [3] -9.75% | [6] -38.2% | [5] 12.2%

CN(C)CCNC(=O)c1ccc(N(CCCl)CCCl)c([N+](=O)[O-])c1[N+](=O)[O-]
inactive: [1] 36.4% | [2] 20.4% | [4] 17.6% | [6] 9.65% | [5] 34%

CNC1=C(N2CC2)C(=O)C(NC)=C(N2CC2)C1=O
inactive: [1] 7.7% | [2] 28.3% | [4] 10.8% | [6] 13.8% | [5] 36.4%

CC1=CC23C(COC(=O)C24CO4)C(C(=O)O)=CC3C1C (centres undefined)
inactive: [1] -22.8% | [2] -19.7% | [4] 27% | [6] -8.95% | [5] -5.7%
